Eight compounds from PubChem BioAssay (NCATS) can be followed below.

Test [1] can be described thus: qHTS assay for small molecule antagonists of peroxisome proliferator-activated receptor delta signaling (AID 588535; active means well fitted inhibition curve with a large enough effect in the signal ratio, with a control signal flat, not every such curve was filed as active; the % refers to the signal ratio;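 on max response: cells co-treated with a PPAR-delta agonist as stimulator during compound exposure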). Particulars: HEK293T PPARd-UAS-bla, beta-lactamase FRET ratio, 18 h; 460 nm channel. In a few lines:
(§1)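 Cell-based beta-lactamase assay in antagonist mode: 4000 HEK293T PPAR-delta-UAS-bla cells per well, 5 hr preincubation then 18 hr compound incubation at 37 C. IC50 obtained by Hill equation fitting.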
(qHTS replaces the single test concentration by a dilution series.)

In test [2] the target is Peroxisome proliferator-activated receptor delta (Homo sapiens) (UniProt Q03181). The description is as above. In a few lines:
as §1

The target of test [3] is Peroxisome proliferator-activated receptor gamma (Homo sapiens) (UniProt P37231). Description: qHTS assay for small molecule agonists of peroxisome proliferator-activated receptor gamma signaling (AID 588536; active means well fitted curve in the direction sought with a large enough effect in the signal ratio, with a control signal flat, not every such curve was filed as active; the % refers to the signal ratio;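 further: 0% = DMSO basal wells and 100% = rosiglitazone at 2 µM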). In a few lines: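 GeneBLAzer PPAR-gamma-UAS-bla HEK293 cells in 1% charcoal/dextran-treated FBS medium were treated 16 h at 37 C with compounds. Beta-lactamase activity was read by CCF4 ratio (460/530 nm). Response was normalized to 2 uM rosiglitazone (100%) and DMSO, then Hill-fitted for EC50 and efficacy.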
Chain of Peroxisome proliferator-activated receptor gamma (Homo sapiens) (P37231 whole entry, looked up): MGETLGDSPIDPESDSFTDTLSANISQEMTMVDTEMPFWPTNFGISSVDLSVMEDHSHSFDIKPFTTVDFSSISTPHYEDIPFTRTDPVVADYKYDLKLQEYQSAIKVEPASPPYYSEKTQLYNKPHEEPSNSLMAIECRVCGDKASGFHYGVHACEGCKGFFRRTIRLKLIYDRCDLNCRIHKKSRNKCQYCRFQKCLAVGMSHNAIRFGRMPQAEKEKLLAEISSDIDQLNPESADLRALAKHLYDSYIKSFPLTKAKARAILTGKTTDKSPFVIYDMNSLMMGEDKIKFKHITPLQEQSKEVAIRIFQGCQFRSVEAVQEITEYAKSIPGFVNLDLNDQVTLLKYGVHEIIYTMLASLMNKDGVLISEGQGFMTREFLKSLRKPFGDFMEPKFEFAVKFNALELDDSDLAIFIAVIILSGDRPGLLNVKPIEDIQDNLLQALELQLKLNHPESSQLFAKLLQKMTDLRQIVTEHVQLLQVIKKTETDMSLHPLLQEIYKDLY

Test [4] shares this target. Description: qHTS assay for small molecule antagonists of peroxisome proliferator-activated receptor gamma signaling (AID 588537; active means well fitted inhibition curve with a large enough effect in the signal ratio, with a control signal flat, not every such curve was filed as active; the % refers to the signal ratio;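 further: reporter cells co-stimulated with 50 nM rosiglitazone agonist during compound treatment; % of control where 0% means no effect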). In a few lines: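 Inhibitors of agonist-stimulated UAS-bla reporter activity were sought in HEK293 cells; rosiglitazone (50 nM) defined full signal and DMSO baseline. Curves fitted to Hill model gave IC50 and efficacy.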
Test [5] deals with Vitamin D3 receptor (Homo sapiens) (UniProt P11473). Description: qHTS assay for small molecule antagonists of vitamin D receptor signaling (AID 588541).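 Further: receptor activated by calcitriol during compound treatment; series mostly up to about 77 µM; on the % scale 0 is the no-effect control and ±100 the full control effect.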 In a few lines: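 Antagonist-mode beta-lactamase reporter assay: HEK293T VDR-UAS-bla cells were exposed to titrated compound alongside 1-alpha,25-dihydroxyvitamin D3 at 3 nM final for 16 h. Values were normalized to the 50 nM agonist control and DMSO basal, with IC50 and efficacy from Hill equation fits.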
Chain of Vitamin D3 receptor (Homo sapiens) (P11473 whole entry, looked up): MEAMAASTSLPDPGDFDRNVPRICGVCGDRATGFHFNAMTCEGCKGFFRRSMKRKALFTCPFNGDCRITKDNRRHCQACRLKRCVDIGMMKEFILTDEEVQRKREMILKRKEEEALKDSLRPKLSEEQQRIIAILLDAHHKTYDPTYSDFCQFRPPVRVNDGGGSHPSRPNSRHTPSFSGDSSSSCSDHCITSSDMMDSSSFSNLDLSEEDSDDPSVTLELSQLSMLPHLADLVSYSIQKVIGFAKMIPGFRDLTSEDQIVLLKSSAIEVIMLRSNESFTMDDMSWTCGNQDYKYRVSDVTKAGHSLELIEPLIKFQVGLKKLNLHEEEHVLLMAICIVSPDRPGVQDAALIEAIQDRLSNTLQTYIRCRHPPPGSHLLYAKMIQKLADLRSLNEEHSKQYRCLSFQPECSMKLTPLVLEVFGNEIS

The target is the same in test [6]. Put plainly: qHTS assay for small molecule agonists of vitamin D receptor signaling (AID 588543).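 Further: 0% = DMSO basal and 100% = reference agonist control.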 In a few lines:
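β-lactamase reporter, VDR-UAS-bla HEK293T, agonist mode. Cells plated 5 h at 37 °C, compound titration 16 h at 37 °C, CCF4 dye 2 h RT, ratio 460/530 nm. Hill fit → EC50, efficacy vs 50 nM 1α,25-(OH)2D3.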

Test [7] can be described thus: qHTS assay for small molecule agonists of retinoid X receptor alpha signaling (AID 588544).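 On activation: 0% = DMSO basal wells and 100% = reference agonist.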 Particulars: HEK293T RXRa-UAS-bla, beta-lactamase reporter, 18 h; 530 nm emission.
The target of test [8] is Retinoic acid receptor RXR-alpha (Homo sapiens) (UniProt P19793). Described as above.
Chain of Retinoic acid receptor RXR-alpha (Homo sapiens) (P19793 whole entry, looked up): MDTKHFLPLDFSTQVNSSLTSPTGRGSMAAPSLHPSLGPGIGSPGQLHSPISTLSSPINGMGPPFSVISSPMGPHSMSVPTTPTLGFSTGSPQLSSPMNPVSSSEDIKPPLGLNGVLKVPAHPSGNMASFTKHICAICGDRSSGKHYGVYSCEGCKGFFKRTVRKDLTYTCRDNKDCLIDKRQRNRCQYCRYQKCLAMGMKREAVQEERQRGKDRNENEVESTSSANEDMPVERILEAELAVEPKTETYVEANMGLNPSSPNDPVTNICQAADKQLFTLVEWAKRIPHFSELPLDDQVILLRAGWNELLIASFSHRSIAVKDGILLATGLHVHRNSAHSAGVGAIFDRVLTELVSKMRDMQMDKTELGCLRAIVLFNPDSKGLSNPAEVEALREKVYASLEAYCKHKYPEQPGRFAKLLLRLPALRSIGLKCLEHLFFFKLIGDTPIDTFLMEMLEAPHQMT
The target of test [9] is Thyroid hormone receptor beta (Homo sapiens) (UniProt P10828). Put plainly: qHTS assay for small molecule agonists of thyroid hormone receptor beta signaling (AID 588545).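 Further: 0% = DMSO only and 100% = 10 nM T3.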 In a few lines:
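TR-UAS-bla GripTite HEK 293 cells (2500/well, medium with 2% charcoal/dextran FBS) were treated in agonist mode for 18 h at 37 C, titrated. Beta-lactamase was read by CCF4 ratio after 2 h; normalized to 10 nM T3 (100%) and DMSO, Hill-fitted for EC50 and efficacy.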

The target is the same in test [10]. Put plainly: qHTS assay for small molecule antagonists of thyroid hormone receptor beta signaling (AID 588547; active means well fitted inhibition curve with a large enough effect in the signal ratio, with a control signal flat, not every such curve was filed as active; the % refers to the signal ratio;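 further: cells stimulated with 0.4 nM T3 agonist during compound exposure; series mostly up to about 77 µM; on the % scale 0 is the no-effect control and ±100 the full control effect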). Particulars: TR-UAS-bla HEK293, beta-lactamase ratio, antagonist mode, 18 h. In a few lines: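 Inhibition of T3-driven (0.4nM final) beta-lactamase reporter activity was measured over 0.59 nM to 92 uM compound after 18 h at 37 C. The cells were GripTite HEK293 TR-UAS-bla in charcoal/dextran-stripped serum, with CCF4 ratio read-out and IC50 from Hill fits.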

Test [11] has as its target Voltage-gated inwardly rectifying potassium channel KCNH2 (Homo sapiens) (UniProt Q12809). Put plainly: qHTS Assay for Small Molecule Inhibitors of the Human hERG Channel Activity (AID 588834; active means well fitted inhibition curve with a large enough effect;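 further: top concentration of the series differs between compounds; on the % scale 0 is the no-effect control and ±100 the full control effect; lower thallium flux fluorescence means stronger hERG block; nearly all actives have a fitted effect of over 50% in size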). In a few lines:
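Concentration-response qHTS measuring drop in thallium-sensitive dye signal. U2OS cells carrying BacMam hERG; compound exposure ~10 min, then stimulation buffer and 2 min read at 1 sec intervals.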

The nature of test [12]: qHTS assay for small molecule activators of the p53 signaling pathway (AID 651743; active means well fitted activation curve with a large enough effect in the signal ratio, not every such curve was filed as active; the % refers to the signal ratio; further: series mostly up to about 92 µM; % of control where 0% means no effect). Particulars: HCT-116 p53RE-bla, beta-lactamase FRET ratio, 16 h; stronger effect = higher value. In a few lines:
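Screen for p53 pathway agonists uses stably transfected p53RE-bla HCT-116 cells, 4,000 per well, treated 16 h at 37 C with compounds in DMSO.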

For test [13], the target named is Glucocorticoid receptor (Homo sapiens) (UniProt P04150). Description: qHTS assay for small molecule antagonists of glucocorticoid receptor signaling (AID 588533; active means well fitted inhibition curve with a large enough effect in the signal ratio, with a control signal flat, not every such curve was filed as active; the % refers to the signal ratio;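 further: cells stimulated with 2 nM dexamethasone as agonist; on the % scale 0 is the no-effect control and ±100 the full control effect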). In a few lines:
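Antagonist-mode qHTS: compound titrations added to GRE-bla HeLa cells, then dexamethasone 2 nM final; 18 h, 37 C. CCF4 FRET fluorescence normalized to dexamethasone and DMSO; IC50 from Hill fit.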

A short description of test [14]: qHTS assay for small molecule antagonists of retinoid X receptor alpha signaling (AID 588546; active means well fitted inhibition curve with a large enough effect in the signal ratio, with a control signal flat, not every such curve was filed as active; the % refers to the signal ratio;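 further: cells stimulated with 9-cis-retinoic acid as agonist; on the % scale 0 is the no-effect control and ±100 the full control effect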). The following applies: HEK293T RXRa-UAS-bla, beta-lactamase ratio, antagonist mode; measured here: W530 green channel, cytotoxicity proxy. In a few lines: (§2)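 Beta-lactamase reporter inhibition, read as CCF4 fluorescence ratio (ex 405, em 460/530 nm) after 2 h at RT. HEK293T UAS-bla cells, 2500/well, were stimulated with 9-cis-RA at 500 or 100 nM final alongside test compound for 18 h at 37 C.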

Test [15] addresses Retinoic acid receptor RXR-alpha (Homo sapiens) (UniProt P19793). The description is as above. The following applies: HEK293T RXRa-UAS-bla, beta-lactamase ratio, antagonist mode. In a few lines:
as §2

A short description of test [16]: qHTS assay for small molecule agonists of the antioxidant response element (ARE) signaling pathway (AID 651741; active means well fitted activation curve with a large enough effect in the signal ratio; the % refers to the signal ratio; further: % of control where 0% means no effect). In a few lines:
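Seeding 2,000 ARE-bla HepG2 cells per well preceded a 5 h incubation at 37 C/5% CO2 and a 16 h compound exposure at 37 C. Beta-lactamase reporter activity was then quantified by fluorescence after 2 h with LiveBLAzer B/G FRET substrate.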

A short description of test [17]: qHTS assay for small molecule activators of the nuclear factor-kappa B (NF-kB) signaling pathway (AID 651749; active means well fitted activation curve with a large enough effect in the signal ratio; the % refers to the signal ratio; further: series mostly up to about 77 µM; % of control where 0% means no effect). The following applies: NF-kB-bla ME-180 cells, beta-lactamase FRET ratio, 16 h; stronger effect = higher value. In a few lines:
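Stably transfected ME-180 line; NF-kB response element upstream of beta-lactamase. Treatment: compound or DMSO, 16 hr. Detection: fluorescent FRET substrate.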

The structures appear in SMILES notation. Where “and” joins values, the source holds several entries; their conditions need not be identical. Equal values may be shown once. Inconclusive results are not listed. Calls of active or inactive are those of the source. Unless noted, the call rests on the fitted dose curve.

Chain of Glucocorticoid receptor (Homo sapiens) (P04150 whole entry, looked up): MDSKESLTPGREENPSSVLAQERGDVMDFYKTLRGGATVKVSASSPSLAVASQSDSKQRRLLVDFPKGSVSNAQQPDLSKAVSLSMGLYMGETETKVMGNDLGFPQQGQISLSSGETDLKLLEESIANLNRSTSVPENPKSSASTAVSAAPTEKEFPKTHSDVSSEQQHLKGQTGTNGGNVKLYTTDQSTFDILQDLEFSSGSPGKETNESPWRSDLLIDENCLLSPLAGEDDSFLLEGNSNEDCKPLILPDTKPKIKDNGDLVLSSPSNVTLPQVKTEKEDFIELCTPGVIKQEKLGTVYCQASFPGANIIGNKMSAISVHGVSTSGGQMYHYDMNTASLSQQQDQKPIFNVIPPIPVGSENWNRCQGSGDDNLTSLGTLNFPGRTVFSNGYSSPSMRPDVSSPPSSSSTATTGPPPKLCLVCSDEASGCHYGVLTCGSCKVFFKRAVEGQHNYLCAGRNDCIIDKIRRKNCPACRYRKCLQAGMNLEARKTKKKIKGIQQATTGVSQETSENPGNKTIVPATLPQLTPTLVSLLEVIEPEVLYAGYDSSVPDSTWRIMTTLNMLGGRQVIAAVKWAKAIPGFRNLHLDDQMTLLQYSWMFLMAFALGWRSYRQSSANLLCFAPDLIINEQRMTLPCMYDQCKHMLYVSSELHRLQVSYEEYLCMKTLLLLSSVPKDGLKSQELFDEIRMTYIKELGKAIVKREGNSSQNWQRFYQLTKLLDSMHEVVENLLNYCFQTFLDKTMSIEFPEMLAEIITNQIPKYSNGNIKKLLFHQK
Chain of Thyroid hormone receptor beta (Homo sapiens) (P10828 whole entry, looked up): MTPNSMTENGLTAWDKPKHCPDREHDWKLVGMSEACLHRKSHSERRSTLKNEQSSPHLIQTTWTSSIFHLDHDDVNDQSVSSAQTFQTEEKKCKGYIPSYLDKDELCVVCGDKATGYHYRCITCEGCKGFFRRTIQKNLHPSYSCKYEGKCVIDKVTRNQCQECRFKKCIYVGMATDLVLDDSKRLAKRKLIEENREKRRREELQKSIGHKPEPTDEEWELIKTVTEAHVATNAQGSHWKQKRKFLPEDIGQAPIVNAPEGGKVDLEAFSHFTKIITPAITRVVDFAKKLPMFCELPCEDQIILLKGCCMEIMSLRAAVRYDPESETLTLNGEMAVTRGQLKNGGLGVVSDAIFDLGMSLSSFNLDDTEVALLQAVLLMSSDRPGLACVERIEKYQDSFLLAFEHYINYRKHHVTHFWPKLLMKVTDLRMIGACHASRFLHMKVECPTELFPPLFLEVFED
Chain of Peroxisome proliferator-activated receptor delta (Homo sapiens) (Q03181 whole entry, looked up): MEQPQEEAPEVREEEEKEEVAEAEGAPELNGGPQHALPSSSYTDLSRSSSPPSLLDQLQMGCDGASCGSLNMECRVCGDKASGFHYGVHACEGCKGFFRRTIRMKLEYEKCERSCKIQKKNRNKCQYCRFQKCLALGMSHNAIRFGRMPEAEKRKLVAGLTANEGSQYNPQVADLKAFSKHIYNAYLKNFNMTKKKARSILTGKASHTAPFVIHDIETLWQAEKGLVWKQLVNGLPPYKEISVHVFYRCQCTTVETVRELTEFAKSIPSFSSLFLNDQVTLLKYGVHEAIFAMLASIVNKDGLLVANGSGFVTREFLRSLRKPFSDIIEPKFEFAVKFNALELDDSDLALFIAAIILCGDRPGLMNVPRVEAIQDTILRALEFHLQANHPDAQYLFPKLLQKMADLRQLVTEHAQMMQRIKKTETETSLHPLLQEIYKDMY
Chain of Voltage-gated inwardly rectifying potassium channel KCNH2 (Homo sapiens) (Q12809 whole entry, looked up): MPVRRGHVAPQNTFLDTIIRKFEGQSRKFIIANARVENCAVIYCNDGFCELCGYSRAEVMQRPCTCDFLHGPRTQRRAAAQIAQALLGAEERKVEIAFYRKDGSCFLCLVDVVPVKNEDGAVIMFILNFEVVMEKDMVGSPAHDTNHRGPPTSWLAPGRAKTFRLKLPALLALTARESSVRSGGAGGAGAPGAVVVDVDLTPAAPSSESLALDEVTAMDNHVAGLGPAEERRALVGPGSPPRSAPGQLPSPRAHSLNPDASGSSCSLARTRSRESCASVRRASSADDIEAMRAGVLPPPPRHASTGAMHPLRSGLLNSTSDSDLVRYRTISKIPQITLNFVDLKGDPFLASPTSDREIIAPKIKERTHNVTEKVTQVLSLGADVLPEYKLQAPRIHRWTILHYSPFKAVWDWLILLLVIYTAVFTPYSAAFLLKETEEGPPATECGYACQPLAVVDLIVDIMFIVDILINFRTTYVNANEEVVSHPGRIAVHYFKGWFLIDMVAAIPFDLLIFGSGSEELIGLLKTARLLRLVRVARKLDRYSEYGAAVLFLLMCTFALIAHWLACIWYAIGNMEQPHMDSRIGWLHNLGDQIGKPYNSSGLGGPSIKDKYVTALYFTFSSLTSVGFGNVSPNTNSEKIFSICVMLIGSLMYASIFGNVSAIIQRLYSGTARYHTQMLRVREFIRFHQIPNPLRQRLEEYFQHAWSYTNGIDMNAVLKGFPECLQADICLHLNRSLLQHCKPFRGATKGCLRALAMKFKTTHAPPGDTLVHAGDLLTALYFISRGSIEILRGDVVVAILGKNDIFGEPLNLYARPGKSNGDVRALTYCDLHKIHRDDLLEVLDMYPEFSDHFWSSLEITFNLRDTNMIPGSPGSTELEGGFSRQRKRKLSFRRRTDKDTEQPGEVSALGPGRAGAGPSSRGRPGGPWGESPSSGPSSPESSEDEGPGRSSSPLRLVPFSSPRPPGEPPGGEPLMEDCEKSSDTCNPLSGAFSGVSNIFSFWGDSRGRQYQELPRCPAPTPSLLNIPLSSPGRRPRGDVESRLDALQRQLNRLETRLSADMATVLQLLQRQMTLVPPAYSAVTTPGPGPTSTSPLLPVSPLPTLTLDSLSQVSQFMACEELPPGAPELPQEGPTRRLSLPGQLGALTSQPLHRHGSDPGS

In the case of `Cc1cccc2cccnc12`, the max response was -4.69% in [1] and -2.92% in test [7]. The Potency entry in test [2] and in test [11] was “inactive” throughout. Moreover, the outcome in [3], in [4], in test [5], in test [6], in test [8] and in test [9] was inactive. In addition, the activity change % (negative = inhibition) in [10] is -0.45% (inactive). Also, the activation in [12] is -4.27% (inactive).
Turning to `CCCCCCC(=O)O`, the call in test [13], in [5], in [6], in test [8] and in test [9] was inactive. Also, the max response in [1] was -11.6%; in test [7] it was -3.5%; in [14], -1.09%; in test [15], 7.92% (inactive). The Potency result in test [2] and in [11] was “inactive” each time. The activity change % (negative = inhibition) in test [10] is -7.74% (inactive). In addition, the activation in test [12] was -5.16% (inactive).
For the compound `CC(CCl)OC(C)CCl` (stereo unspecified), the compound was called inactive in test [13], in test [3], in test [8] and in test [9]. In addition, the max response in test [1] is 6.69%; in test [7] it was 2.52%; in test [14] it was -11.8%. Also, the Potency entry in test [2], in test [11] and in test [16] was “inactive” in each case. In test [10], the activity change % (negative = inhibition) is -2.31% (inactive). For the same compound, the activation in [12] is -3.45% (inactive); in test [17] it was 0.22% (inactive).
On to `CC(=O)OC(C)=O`, for which the result in test [13], in test [3], in test [4], in test [5], in test [6] and in test [8] was inactive. For the same compound, in test [9], the compound was classed as inactive. For the same compound, the figures for the max response in test [7], in [14] and in test [15] were -0.73%, -8.16% and 5.52% (inactive), respectively. Further, the activity change % (negative = inhibition) in test [10] is 16.3% (inactive). For the same compound, the Potency entry in test [11] and in [16] was “inactive” in each case. The activation in [12] is 1.52% (inactive); in test [17] it was -1.18% (inactive).
Take `CCOCC(=O)O`: the outcome in [13], in test [3], in test [4], in test [5], in test [6] and in test [8] was inactive. Also, in test [9], the compound was called inactive. Besides, the max response in test [1] was -19%; in test [7], -7.45%; in [14] it was 2.97%; in test [15], 4.52% (inactive). In addition, the activity change % (negative = inhibition) in test [10] was 4.7% (inactive). In addition, the Potency entry in test [11] and in [16] was “inactive” each time. In addition, the figures for the activation in test [12] and in test [17] were -3.4% (inactive) and 0.266% (inactive), respectively.
Turning to `c1ccc(Oc2ccccc2)cc1`, the compound was called inactive in test [13], in test [5], in [6], in test [8] and in test [9]. For the same compound, the max response in test [1] is -19.2% and -5.05%; in [7] it was -5.86% and -5.26%; in test [14], -2.47% and -11.6%; in test [15], -1.69% (inactive) and -4.15% (inactive). Further, the Potency entry in test [2] and in test [11] was “inactive” each time. Moreover, in test [10], the activity change % (negative = inhibition) is 13.9% (inactive) and 3.24% (inactive). Moreover, the activation was -0.263% (inactive) and 10.2% (inactive) in [12]; -0.173% (inactive) and -1.25% (inactive) in test [17].
In the case of `CCC(C)(C)C(=O)O`, the max response in test [1] was -22.2%; in test [7] it was -9.68%; in [14], -3.08%; in test [15] it was 6.62% (inactive). In addition, the Potency result in test [2] and in test [16] was “inactive” throughout. In addition, the outcome in test [3], in test [4], in test [5], in [6] and in [9] was inactive. Besides, in [10], the activity change % (negative = inhibition) was -3.87% (inactive). The activation was 0.0165% (inactive) in [12] and -0.114% (inactive) in [17].
Turning to `Nc1cc([N+](=O)[O-])ccc1C(=O)O`, the max response in test [1] was -33% and 11%; in test [7], 8.72% and -23.6%; in [14], -12.5% and -8.81%; in test [15], 19.8% (inactive) and -9.41% (inactive). Moreover, the Potency entry in test [2], in test [11] and in [16] was “inactive” in each case. Also, the compound was called inactive in [3], in test [4], in test [5], in test [6] and in test [9]. Also, in test [10], the activity change % (negative = inhibition) was 7.18% (inactive) and -9.31% (inactive). The activation in [12] was -3.96% (inactive) and 3.5% (inactive).
